Inconclusive results are not listed. Entries that show only a call come without a potency. The source made the active and inactive calls. The call rests on the fitted dose curve; in most records, active means well fitted activation curve with a large enough effect; inconclusive means small, poorly fitted or top-dose-only effect; inactive means no such curve, though single readings can be large or run the other way.
Potency means the concentration at half of the fitted maximal effect.

This assay is described as follows: qHTS Assay for Identifying a Potential Treatment of Ataxia-Telangiectasia: Hit Validation.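 Further: phospho-KAP1 level by AlphaLISA as a proxy for ATM-like kinase activity.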 Conditions: Ataxia-telangiectasia cell-based hit validation qHTS, in ATM-null A-T patient fibroblasts; series mostly up to 76.9 µM. The method, boiled down: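 hTERT-immortalized A-T patient fibroblasts (F2112) were dosed at up to 76.7 uM final for 60 min at 37C. After a further 30 min incubation, cells were lysed, and phospho-KAP1 was detected by AlphaLISA after 6 hr at 25C.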
(In general: Quantitative high-throughput screening tests each substance at several concentrations.)
Consider `CNC(=S)N(CCc1c(C)[nH]c2ccc(Cl)cc12)Cc1cccnc1`, for which the Potency result was “inactive”.

Consider `COc1ccc(-c2cc(C(F)(F)F)c(C#N)c(SCC(=O)O)n2)cc1OC`, for which the Potency result is “inactive”.

As to `CCOC(=O)C1=C(O)C(=O)N(Cc2ccccc2)C1`, the Potency entry is “inactive”.

As for `CC1=NOC2(C1)N(C)c1ccccc1C2(C)C` (centres undefined), the Potency result was “inactive”.

As to `C=CCSc1nc2ccccc2n1C(=O)/C=C/c1cc(OC)c(OC)c(OC)c1`, the Potency was 26 µM (active).

On to `O=C(Nc1cnn(C23CC4CC(CC(C4)C2)C3)c1)c1cnn2cccnc12`, for which the Potency result is “inactive”.

Regarding `CCS(=O)(=O)N1Cc2ccccc2CC1C(=O)Nc1cccc(OC)c1` (centres undefined), the Potency result is “inactive”.

Turning to `CCCN1C2CCCC1CC(NC(=S)Nc1cccc(C)c1C)C2` (centres undefined), the Potency result is “inactive”.

Regarding `CC(C)(CO)NC(=O)c1ccc2c(c1)C(=O)c1ccccc1-2`, the Potency entry is “inactive”.

In the case of `Cc1ccc(C2(C)NC(=O)N(CC(=O)Nc3ccccc3N3CCCC3)C2=O)cc1` (centres undefined), the Potency entry is “inactive”.

Consider `CN(C)C(=O)CN(C)S(=O)(=O)c1ccc(Cl)cc1`, for which the Potency entry is “inactive”.

`OC1(CC#CCN2CCCCC2)c2ccccc2-c2ccccc21`: the Potency result is “inactive”.

As to `COc1ccccc1C(=O)NC(=O)Nc1cccc(Cl)c1`, the Potency entry is “inactive”.

Regarding `Cc1ccnc(NC(=O)c2ccccc2NC(=O)c2ccccc2)c1`, the Potency entry is “inactive”.

For the compound `CC(=O)Nc1ccc(NC2=CC(=O)c3ccccc3C2=O)cc1`, the Potency result was “inactive”.

`COc1ccc(C2(C)CC(C)(C)Nc3ccccc32)cc1` (centres undefined): the Potency entry was “inactive”.

`OC(COC(c1ccc(F)cc1)c1ccc(F)cc1)CN1CCCC1` (centres undefined): the Potency entry was “inactive”.

As for `Cn1c(=O)oc2cc(S(=O)(=O)N3CCc4ccccc43)ccc21`, the Potency entry is “inactive”.

As to `CCOC(=O)C1CCN(C(=O)c2cc3cc(Cl)ccc3[nH]2)CC1`, the Potency result was “inactive”.

The values are drawn from PubChem BioAssay AID493192 (National Center for Advancing Translational Sciences (NCATS), 2011).
